In PubChem BioAssay AID1159580 (chemical genetic matrix, 2015):
In all, about 5,500 compounds went through this assay and about 2,000 (36%) were called active. Another 18% or so got no clear call; they are omitted. Cut-off read from the data, not from the text of the source: active = normalized growth mostly below about 0.91 (no sharp cut-off); inconclusive = no clear call, values can overlap the other calls; inactive = mostly above about 0.92. The list shows a part of the results.

Assay: chemical genetic growth profiling, strain panel (AID 1159580);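 note: tested at 20 µM; growth read once vehicle control cultures reached saturation at 30 °C; 1 = growth at the plate median or of vehicle wells; lower values mean less growth of the strain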
Conditions: growth OD

Measured: normalized growth

COc1ccc2c3c([nH]c2c1)C(C)=NCC3
inactive: S. cerevisiae deletion strains, locus YKL009W, strain mrt4, stronger effect = lower value 1.02 | S. cerevisiae deletion strains, locus YKL068W, stronger effect = lower value 0.999 | S. cerevisiae deletion strains, locus YKL085W, strain MDH1 (second series), stronger effect = lower value 0.996 | S. cerevisiae deletion strains, locus YKL085W, strain MDH1, stronger effect = lower value 0.996 | S. cerevisiae deletion strains, locus YKL160W, strain elf1, stronger effect = lower value 1.01 | S. cerevisiae deletion strains, locus YKL190W, strain CNB1, stronger effect = lower value 1.01 | S. cerevisiae deletion strains, locus YKR001C, strain vps1, stronger effect = lower value 0.975 | S. cerevisiae deletion strains, locus YKR026C, strain gcn3, stronger effect = lower value 1.01 | S. cerevisiae deletion strains, locus YKR091W, strain srl3, stronger effect = lower value 0.999 | S. cerevisiae deletion strains, locus YLL001W, strain dnm1, stronger effect = lower value 1.01 | S. cerevisiae deletion strains, locus YLL026W, stronger effect = lower value 0.987 | S. cerevisiae deletion strains, locus YLL041C, strain sdh2, stronger effect = lower value 1.01 | S. cerevisiae deletion strains, locus YLR027C, strain aat2, stronger effect = lower value 1 | S. cerevisiae deletion strains, locus YLR039C, strain RIC1, stronger effect = lower value 1.02 | S. cerevisiae deletion strains, locus YLR058C, strain SHM2, stronger effect = lower value 1.01 | S. cerevisiae deletion strains, locus YLR102C, strain apc9, stronger effect = lower value 0.987 | S. cerevisiae deletion strains, locus YLR113W, strain HOG1, stronger effect = lower value 0.993 | S. cerevisiae deletion strains, locus YLR221C, strain rsa3, stronger effect = lower value 1 | S. cerevisiae deletion strains, locus YLR258W, strain gsy2, stronger effect = lower value 0.999 | S. cerevisiae deletion strains, locus YLR262C, strain YPT6 (second series), stronger effect = lower value 0.983 | S. cerevisiae deletion strains, locus YLR262C, strain YPT6, stronger effect = lower value 1.03 | S. cerevisiae deletion strains, locus YLR268W, strain sec22, stronger effect = lower value 0.979 | S. cerevisiae deletion strains, locus YLR320W, strain mms22, stronger effect = lower value 0.988 | S. cerevisiae deletion strains, locus YLR330W, strain CHS5, stronger effect = lower value 1 | S. cerevisiae deletion strains, locus YLR342W, strain FKS1 (second series), stronger effect = lower value 1.01 | S. cerevisiae deletion strains, locus YLR342W, strain FKS1, stronger effect = lower value 0.972 | S. cerevisiae deletion strains, locus YLR357W, strain rsc2, stronger effect = lower value 0.991 | S. cerevisiae deletion strains, locus YLR370C, strain arc18, stronger effect = lower value 1 | S. cerevisiae deletion strains, locus YLR371W, strain rom2, stronger effect = lower value 0.976 | S. cerevisiae deletion strains, locus YLR384C, strain iki3, stronger effect = lower value 1 | S. cerevisiae deletion strains, locus YLR418C, strain cdc73, stronger effect = lower value 0.98 | S. cerevisiae deletion strains, locus YML016C, strain PPZ1, stronger effect = lower value 1 | S. cerevisiae deletion strains, locus YML032C, strain rad52, stronger effect = lower value 0.993 | S. cerevisiae deletion strains, locus YML120C, strain ndi1, stronger effect = lower value 0.986 | S. cerevisiae deletion strains, locus YML124C, strain tub3, stronger effect = lower value 0.987 | S. cerevisiae deletion strains, locus YMR058W, strain fet3, stronger effect = lower value 1.02 | S. cerevisiae deletion strains, locus YMR078C, strain ctf18, stronger effect = lower value 0.996 | S. cerevisiae deletion strains, locus YMR125W, strain sto1, stronger effect = lower value 1 | S. cerevisiae deletion strains, locus YMR129W, stronger effect = lower value 0.981 | S. cerevisiae deletion strains, locus YMR205C, strain PFK2, stronger effect = lower value 1.01 | S. cerevisiae deletion strains, locus YMR223W, strain ubp8, stronger effect = lower value 0.99 | S. cerevisiae deletion strains, locus YMR231W, strain pep5, stronger effect = lower value 0.999 | S. cerevisiae deletion strains, locus YMR263W, strain SAP30, stronger effect = lower value 1.01 | S. cerevisiae deletion strains, locus YMR307W, strain GAS1, stronger effect = lower value 1.04 | S. cerevisiae deletion strains, locus YNL067W, strain RPL9B, stronger effect = lower value 0.999 | S. cerevisiae deletion strains, locus YNL071W, strain lat1, stronger effect = lower value 1 | S. cerevisiae deletion strains, locus YNL128W, strain TEP1, stronger effect = lower value 1.01 | S. cerevisiae deletion strains, locus YNL153C, strain GIM3, stronger effect = lower value 0.997 | S. cerevisiae deletion strains, locus YNL183C, strain NPR1, stronger effect = lower value 0.934 | S. cerevisiae deletion strains, locus YNL209W, strain ssb2, stronger effect = lower value 1 | S. cerevisiae deletion strains, locus YNL233W, strain BNI4, stronger effect = lower value 0.999 | S. cerevisiae deletion strains, locus YNL248C, strain rpa49, stronger effect = lower value 1 | S. cerevisiae deletion strains, locus YNL250W, strain rad50, stronger effect = lower value 0.983 | S. cerevisiae deletion strains, locus YNL271C, strain bni1, stronger effect = lower value 0.984 | S. cerevisiae deletion strains, locus YNL298W, strain CLA4, stronger effect = lower value 0.971 | S. cerevisiae deletion strains, locus YNL307C, strain MCK1, stronger effect = lower value 0.987 | S. cerevisiae deletion strains, locus YNL322C, strain KRE1 (second series), stronger effect = lower value 1 | S. cerevisiae deletion strains, locus YNL322C, strain KRE1, stronger effect = lower value 1.01 | S. cerevisiae deletion strains, locus YNR049C, strain mso1, stronger effect = lower value 0.999 | S. cerevisiae deletion strains, locus YNR052C, strain pop2, stronger effect = lower value 0.989 | S. cerevisiae deletion strains, locus YOL006C, strain TOP1, stronger effect = lower value 1.02 | S. cerevisiae deletion strains, locus YOL012C, strain htz1 0.706 | S. cerevisiae deletion strains, locus YOL147C, strain pex11, stronger effect = lower value 0.99 | S. cerevisiae deletion strains, locus YOR001W, strain rrp6, stronger effect = lower value 1.01 | S. cerevisiae deletion strains, locus YOR061W, strain CKA2, stronger effect = lower value 1 | S. cerevisiae deletion strains, locus YOR069W, strain VPS5, stronger effect = lower value 1.01 | S. cerevisiae deletion strains, locus YOR070C, strain gyp1, stronger effect = lower value 0.991 | S. cerevisiae deletion strains, locus YOR080W, strain dia2, stronger effect = lower value 0.997 | S. cerevisiae deletion strains, locus YOR083W, strain WHI5, stronger effect = lower value 0.991 | S. cerevisiae deletion strains, locus YOR106W, strain vam3, stronger effect = lower value 1.01 | S. cerevisiae deletion strains, locus YOR136W, strain idh2, stronger effect = lower value 0.983 | S. cerevisiae deletion strains, locus YOR144C, strain elg1, stronger effect = lower value 0.983 | S. cerevisiae deletion strains, locus YOR184W, strain ser1, stronger effect = lower value 0.994 | S. cerevisiae deletion strains, locus YOR231W, strain MKK1, stronger effect = lower value 0.987 | S. cerevisiae deletion strains, locus YOR265W, strain rbl2, stronger effect = lower value 1 | S. cerevisiae deletion strains, locus YOR270C, strain vph1, stronger effect = lower value 0.997 | S. cerevisiae deletion strains, locus YOR290C, strain snf2, stronger effect = lower value 1.01 | S. cerevisiae deletion strains, locus YOR316C, strain cot1, stronger effect = lower value 0.987 | S. cerevisiae deletion strains, locus YPL051W, strain arl3, stronger effect = lower value 0.999 | S. cerevisiae deletion strains, locus YPL055C, strain LGE1, stronger effect = lower value 1.03 | S. cerevisiae deletion strains, locus YPL078C, strain atp4, stronger effect = lower value 1 | S. cerevisiae deletion strains, locus YPL106C, strain sse1, stronger effect = lower value 0.991 | S. cerevisiae deletion strains, locus YPL240C, strain hsp82, stronger effect = lower value 0.996 | S. cerevisiae deletion strains, locus YPL241C, strain CIN2, stronger effect = lower value 1 | S. cerevisiae deletion strains, locus YPL256C, strain CLN2, stronger effect = lower value 0.976 | S. cerevisiae deletion strains, locus YPR119W, strain clb2, stronger effect = lower value 0.995 | S. cerevisiae deletion strains, locus YPR141C, strain kar3, stronger effect = lower value 0.984 | S. cerevisiae deletion strains, locus YPR163C, strain tif3, stronger effect = lower value 0.99 | S. cerevisiae deletion strains, locus YPR167C, strain met16, stronger effect = lower value 0.991 | S. cerevisiae deletion strains, strain wtn01, stronger effect = lower value 0.977 | S. cerevisiae strains, strain wild type, stronger effect = lower value 1.01
